Compounds with a hit are over-represented: about 20% of the library has one in this group of screens.
Shiga toxin inh = A qHTS for Small Molecule Inhibitors of Shiga Toxin; Vero cells, Shiga toxin protein synthesis inhibition reporter; inhibition, % at 38.7 µM; hit rate 9.2% among 290,000; AID 2315, 2010; in the data active means inhibition mostly above about 28%, no sharp cut-off; inactive means mostly below about 43%; further: 0% is about no effect
Cycloheximide cs = Cycloheximide Counterscreen for Small Molecule Inhibitors of Shiga Toxin. cell reporter, cycloheximide protein synthesis inhibition counterscreen. max response, %. hit rate 12% among 300,000; in the data active means max response mostly above about 13%, no sharp cut-off; inactive means mostly below about 14%; further: read at 38.3 µM for the half of the compounds with a filed dose; 0% is about no effect
Pf growth 96h = Primary qHTS for delayed death inhibitors of the malarial parasite plastid, 96 hour incubation. hit rate 6.9% among 320,000. Potency, µM (series often up to 28.7 µM), for the others: top-dose activity change, negative = inhibition, most hits filed as inhibitors. P. falciparum luciferase reporter growth, 96 h; further: potency means the concentration at half of the fitted maximal effect; on the % scale 0 is the no-effect control and ±100 the full control effect
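Infected RBCs, 2% Hct / 0.05% parasitemia final; luciferase-reporter P. falciparum; cpd 96 h, 37 C, 5% CO2; luciferase detection reagent; luminescence.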
HCMV inh = qHTS Assay for inhibitors of the human cytomegalovirus (HCMV); HFF cells, HCMV-luciferase reporter, 72 h; stronger effect = lower value; activity change, negative = inhibition, % at 57.5 µM; hit rate 4.5% among 410,000; AID 1259415, 2018; in the data active means activity change below about -60%; inconclusive means no clear call, values can overlap the other calls; inactive means above about -39%; further: on the % scale 0 is the no-effect control and ±100 the full control effect
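Cell-based, HFFs, 1000 cells/well, 16 h 37C; cpds in DMSO + HCMV-luc, MOI 1 PFU/cell; 72 h 37C; OneGlo luminescence after 5 min RT; norm. to buffer vs Salinomycin 10uM.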
Pf growth 48h = Primary qHTS for delayed death inhibitors of the malarial parasite plastid, 48 hour incubation; P. falciparum luciferase growth in erythrocytes, 48 h; Potency, µM (series often up to 28.7 µM), without a hit: top-dose activity change, negative = inhibition, actives largely listed as inhibitors; hit rate 5.9% among 310,000; AID 504832, 2011; further: potency means the concentration at half of the fitted maximal effect; on the % scale 0 is the no-effect control and ±100 the full control effect
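Cell-based growth assay: transgenic P. falciparum expressing firefly luciferase, cultured in red cells within RPMI 1640 containing 0.5% w/v Albumax, 24 mM bicarbonate and gentamycin. A drop in luciferase activity indicates inhibition.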
Starred values were filed as active, the others as inactive. Unless noted, the call rests on the fitted dose curve; in most records, active means well fitted inhibition curve with a large enough effect; inconclusive means small, poorly fitted or top-dose-only effect, or another doubt; inactive means no such curve, though single readings can be large or run the other way.

For Cc1ccc(C(=O)Nc2ncc3c(Cl)cccc3n2)cc1 the results were Shiga toxin inh -18, Cycloheximide cs -5, Pf growth 96h 114%, HCMV inh -90* and Pf growth 48h -12%.
`COc1cc2cc(C(c3nnnn3C3CCCC3)N3CCc4ccccc43)c(=O)[nH]c2cc1OC` (stereo unspecified) gave Shiga toxin inh 16, Cycloheximide cs -4, Pf growth 96h 9.3µM*, HCMV inh 5 and Pf growth 48h inconclusive.
`COc1cc(C(=O)Nc2ccc(NC(=O)c3cccc(Cl)c3)nc2)cc(OC)c1OC` gave Shiga toxin inh 29, Cycloheximide cs 4, Pf growth 96h 74%, HCMV inh -35 and Pf growth 48h 2.6µM*.
`CCn1nc(C)c(CNC(=O)CC2C(=O)NCCN2CC(C)(C)C)c1C` (stereo unspecified) gave Shiga toxin inh -6, Cycloheximide cs -4, Pf growth 96h -4%, HCMV inh -16 and Pf growth 48h -6%.
`CC1CCN(C(=O)CSc2nc3c(cnn3-c3ccccc3)c(=O)[nH]2)CC1` gave Shiga toxin inh 14, Cycloheximide cs -3, Pf growth 96h inconclusive and HCMV inh 31.
`S=C1NCCN1c1ccc(Cl)cc1` gave HCMV inh -19.
Screening COc1ccccc1CN1CC(C(=O)N(Cc2cnn(C)c2)C(C)C)CCC1=O (stereo unspecified) returned Shiga toxin inh 12, Cycloheximide cs 27, Pf growth 96h 40%, HCMV inh -4 and Pf growth 48h 4%.
CCC(C)NC(=O)c1sc2nc(C)c(C(=O)Nc3ccc(C)cc3C)c(-c3ccc(NC(C)=O)cc3)c2c1N (stereo unspecified) was read as HCMV inh -25.
Screening Cc1ccc(N2CCCn3c2nc2c3c(=O)n(CC(=O)OCc3ccccc3)c(=O)n2C)cc1C returned Shiga toxin inh -6, Cycloheximide cs -1, Pf growth 96h 5.2µM* and Pf growth 48h 12µM*.
For Cc1cccc(NC(=O)c2c(C)cc(C)nc2SCC(=O)c2ccccc2)c1 the results were HCMV inh 6.
For O=C(N1CCOCC1)N1CCN(S(=O)(=O)N2CCCCC2)CC1 the results were Shiga toxin inh -4, Cycloheximide cs -1, Pf growth 96h 4.1µM*, HCMV inh 4 and Pf growth 48h 12%.
Nc1c(C(=O)Nc2ccccc2F)sc2nc(-c3ccco3)ccc12 was read as Shiga toxin inh 97*, Cycloheximide cs 47*, Pf growth 96h 224%, HCMV inh inconclusive and Pf growth 48h 110%.
`Cc1ccccc1OCCNc1ccc(C(F)(F)F)cc1[N+](=O)[O-]` gave Shiga toxin inh 49, Cycloheximide cs 20*, Pf growth 96h 35%, HCMV inh 10 and Pf growth 48h -1%.
For Cc1ccc(-c2cc(C(=O)Nc3cnn(C(C)C)c3)no2)cc1 the results were Shiga toxin inh -2, Cycloheximide cs 22*, Pf growth 96h 40%, HCMV inh 5 and Pf growth 48h 33%.
`Cc1cccc(N2C(=O)NC3(CCCCC3)C2=O)c1` gave Shiga toxin inh -4, Cycloheximide cs 13, HCMV inh 6 and Pf growth 48h 11%.
`CCOC(=O)/C(=N/Nc1ccc(OC)cc1)Sc1nnc(CCc2ccccc2)n1-c1ccccc1` gave Shiga toxin inh -23, Cycloheximide cs 31*, Pf growth 96h -18%, HCMV inh 0 and Pf growth 48h 13%.
Screening N#C/C(=C/c1cn(-c2ccccc2)nc1-c1cccc(OCc2ccccc2)c1)C(=O)NCCCn1ccnc1 returned Shiga toxin inh 2, Cycloheximide cs -2, Pf growth 96h 2.1µM*, HCMV inh 16 and Pf growth 48h 4.7µM*.
For Cc1ccc(-n2nc3ccc(N)cc3n2)cc1 the results were Shiga toxin inh 95, Cycloheximide cs 28*, Pf growth 96h 22%, HCMV inh 63 and Pf growth 48h 58%.
`CCN1CCN(c2cc(C)c3cc(NC(=O)c4ccccc4F)ccc3n2)CC1` gave Shiga toxin inh 21, Cycloheximide cs 14, Pf growth 96h 4.7µM* and HCMV inh 7.
`O=C(NNC(=O)C1CCN(c2ncccn2)CC1)c1ccncc1` gave Shiga toxin inh -11, Cycloheximide cs 1, Pf growth 96h -1%, HCMV inh -9 and Pf growth 48h 39%.
Screening O=C(Nc1ccccc1)N1CCc2ccccc21 returned Shiga toxin inh 71*, Cycloheximide cs 37*, Pf growth 96h 5%, HCMV inh 136 and Pf growth 48h inactive.
`Nc1nc(SCC(=O)Nc2cccc(C(F)(F)F)c2)n[nH]1` gave HCMV inh 5.
O=[N+]([O-])c1cccc(N=NN(CCO)c2cccc([N+](=O)[O-])c2)c1 was read as Shiga toxin inh -8, Cycloheximide cs -2, HCMV inh -13 and Pf growth 48h -13%.
Screening S=C(NCCSCc1ccc(Cl)cc1)Nc1ccccc1 returned Shiga toxin inh -3, Cycloheximide cs -2, Pf growth 96h inconclusive, HCMV inh -68* and Pf growth 48h inconclusive.
For O=C(NNC(=O)c1ccco1)c1ccccc1 the results were Shiga toxin inh 19, Cycloheximide cs 19*, Pf growth 96h 13%, HCMV inh -5 and Pf growth 48h 49%.
`Cc1cccc(N(C(=O)c2snc(C(N)=O)c2N)C(C(=O)NC2CCCC2)c2ccncc2)c1` (stereo unspecified) gave Shiga toxin inh 25, Cycloheximide cs -5, Pf growth 96h inconclusive, HCMV inh -35 and Pf growth 48h inconclusive.
COCCCN(C(=O)C(C)Oc1ccc(Br)cc1)c1c(N)n(Cc2ccccc2)c(=O)[nH]c1=O (stereo unspecified) was read as Pf growth 96h inconclusive, HCMV inh 5 and Pf growth 48h 13µM*.
CC1=NN(C(C#N)c2ccc(F)cc2)C(C)(C)C1 (stereo unspecified) was read as Shiga toxin inh -11, Cycloheximide cs -1, Pf growth 96h 22%, HCMV inh -30 and Pf growth 48h 23%.
CC1(C(=O)NCc2cccs2)CCN1C(=O)Cc1ccc(Cl)cc1Cl (stereo unspecified) was read as HCMV inh -27.
`COC1CCN(C(=O)c2ccc3oc(C(C)C)nc3c2)CC1` gave Shiga toxin inh 20*, Cycloheximide cs 23*, Pf growth 96h -47%, HCMV inh -28 and Pf growth 48h 42%.
COc1ccccc1CNC(=O)CN(C)c1nn2c(=O)cc(C)nc2s1 was read as HCMV inh 0.
`Cc1ccc(CNC(=O)C2CCCN2C(=O)Nc2ccccc2)cc1` (stereo unspecified) gave Shiga toxin inh -3, Cycloheximide cs -4, Pf growth 96h 214%, HCMV inh -5 and Pf growth 48h 17%.
`CN(C)c1ccc(C(C(=O)NC2CCCCC2)N(Cc2ccco2)C(=O)c2snc(C(N)=O)c2N)cc1` (stereo unspecified) gave Shiga toxin inh -4, Cycloheximide cs 5, Pf growth 96h -12%, HCMV inh -74* and Pf growth 48h inconclusive.
Screening COc1ccc(C)cc1NC(=O)C1CCCN(S(=O)(=O)c2ccc3c(c2)CCCN3C(C)=O)C1 (stereo unspecified) returned Shiga toxin inh -15, Cycloheximide cs -2, Pf growth 96h inconclusive, HCMV inh inconclusive and Pf growth 48h inconclusive.
